Screening results: PubChem BioAssay, several laboratories
ugtP null kill = growth inhibition of ugtP-null S. aureus, primary screen, RN4220 ugtP deletion, OD600; growth inhibition, % (concentration not given with the values); 330,000 tested, 0.54% active; 16 h; in the data active = growth inhibition above about 68%
Mtb hypoxia rep = PubChem AID 1159583; M. tuberculosis hypoxia-regulated fluorescent reporter, fluorescence; 300,000 tested, 0.1% active; fluorescence inhibition, % (concentration not given with the values); in the data active = fluorescence inhibition mostly above about 23%, no sharp cut-off; inactive = mostly below about 17%
TcdB GH inh = TcdB glycohydrolase inhibitors, primary screen, biochemical, single point, plate reader | Toxin B (Clostridioides difficile), P18177 | TcdB glycohydrolase enzymatic assay | inhibition, % at 9.99 µM | 350,000 tested, 0.24% active | AID 652162, 2013; in the data active = inhibition above about 10%
MazF activator = activators of E. coli MazEF toxin-antitoxin RNase, primary screen, biochemical, fluorescence, uHTS. FAM/BHQ RNA-DNA oligo cleavage fluorescence, 5 h. activation, % at 20 µM. 350,000 tested, 0.32% active. AID 504720, 2011; in the data active = activation above about 50%
Target sequence (P0AE70 whole entry, looked up): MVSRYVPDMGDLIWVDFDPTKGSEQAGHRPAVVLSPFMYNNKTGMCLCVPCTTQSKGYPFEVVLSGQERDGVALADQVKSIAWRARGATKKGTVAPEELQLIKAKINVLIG
PfHsp40 rescue = rescue of yeast from PfHsp40 toxicity, primary screen, S. cerevisiae, ATP luminescence; S. cerevisiae expressing PfHsp40, growth rescue; growth rescue, % at 12.5 µM; 340,000 tested, 0.68% active; AID 504582, 2011; in the data active = growth rescue above about 28%, passing the limit was not always enough;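 note: yeast W303a lacking pdr1 and pdr3 grown in galactose medium; growth measured after three days at 30 °C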
RN4220 kill = growth inhibition of S. aureus RN4220, primary screen, OD600. inhibition, % (no concentration beside the values). 16 h. 330,000 tested, 0.33% active. AID 1259311, 2017; in the data active = inhibition above about 85%
Hits are given with their value; - = inactive; . = not tested or not shown; + = active, no number. This is a sample that favours compounds with a hit; in the whole collection about 1.3% have one here.

SMILES	ugtP null kill	Mtb hypoxia rep	TcdB GH inh	MazF activator	PfHsp40 rescue	RN4220 kill
CC(O)C1NC(=O)C(CCCCN)NC(=O)c2cc([N+](=O)[O-])cc(I)c2OCCC(C(N)=O)NC1=O (configuration not stated)	-	-	.	.	.	-
C[C@@H]1CCCCO[C@@H](CN(C)S(C)(=O)=O)[C@H](C)CN([C@@H](C)CO)C(=O)c2cc(NC(=O)Cc3ccccc3)ccc2O1	.	.	-	.	.	.
CCN1C(C)=C(C)S/C1=C1\SC(=S)N(C2CCCCC2)C1=O	.	.	-	354	-	.
COc1ccc(OC)c2[nH]c(C(=O)N3CCC(C(=O)O)CC3)cc12	-	-	-	-	-	-
CC(/C=C/c1ccc2c(c1)OCO2)=NNC(=O)c1cccc([N+](=O)[O-])c1	-	-	.	.	.	-
CCCCN(CCCC)c1ncnc2nc[nH]c12	-	-	-	-	138	-
CCC(=O)N1C[C@@H](C)[C@@H](OC)CN(C)C(=O)c2cc(NC(=O)C3CCOCC3)ccc2OC[C@H]1C	.	.	-	.	.	.
O=C(NCCCN1CCOCC1)c1cccc(NC(=O)c2ccccc2)c1	.	.	-	-	122	.
O=C1NC(=S)S/C1=C/c1ccc(N2CCOCC2)o1	-	-	.	-	-	-
O=C(Nc1ccc(O)cc1)/C(=C\c1cccs1)NC(=O)c1ccccc1	-	-	19.1	-	-	-
Cc1ccccc1-n1c(SCC(=O)NC(N)=O)nc2sc(-c3ccccc3)cc2c1=O	99	-	-	-	-	96
Cc1nnsc1S(=O)c1ccc(Cl)cc1 (configuration not stated)	-	-	-	-	-	-
O=C(NC(C1CC1)C1CC1)C1CCC(=O)N(CCCN2CCCC2=O)C1 (configuration not stated)	-	-	-	-	36	-
CC(=O)Nc1ccc2c(c1)C(=O)N(C)[C@H]1CC[C@@H](CC(=O)NCc3ccccc3)O[C@@H]1CO2	.	.	-	.	.	.
C[C@H](C[C@H](O)[C@H]1OC1(C)C)C1=C2C[C@H](O)C3[C@@]4(C)CCC(=O)C(C)(C)C4CC[C@]3(C)[C@@]2(C)CC1 (some centres not stated)	.	.	-	-	40	.
NC(=O)CCN(C(=O)c1cccc(S(=O)(=O)N2CCc3ccccc32)c1)c1ccccc1	-	-	-	-	47	-
O=C(Oc1c(Cl)cc(Cl)c2cccnc12)c1cccs1	-	-	.	-	341	-
COc1ccc(-c2n[nH]c(C(F)(F)F)c2-c2cc3ccccc3o2)c(O)c1	100	-	.	-	-	100
O=C(NC[C@@H]1CC[C@@H]2[C@@H](CN2C(=O)C2CCOCC2)O1)c1cccnc1	.	.	-	.	.	.
CCOC(=O)C1Oc2ccccc2C(c2ccc(C)cc2)=C1C(=O)OC (configuration not stated)	95	-	-	-	-	-
CC(=O)Nc1cc(N=Cc2ccc(O)cc2O)c(Cl)cc1Cl	-	-	.	130	-	-
Oc1cccc(/C=N/N(Cc2ccccc2)c2ccccc2)c1	.	.	-	-	345	.
CCN(CC)C(=S)NC(=O)c1ccc(OC)c(Br)c1	-	-	.	-	-	-
CN(C)C1C(=O)C(C(N)=O)=C(O)[C@@]2(O)C(=O)C3=C(O)c4c(O)cccc4[C@@](C)(O)C3CC12 (some centres not stated)	100	.	.	.	.	100
Cc1ccc(S(=O)(=O)N(CC(=O)N/N=C/c2cccc(C)c2)c2cccc3cccnc23)cc1	.	.	.	-	-	.
SMILES	ugtP null kill	Mtb hypoxia rep	TcdB GH inh	MazF activator	PfHsp40 rescue	RN4220 kill
COC(=O)C1=C(C)N(Cc2ccco2)C(=O)/C1=C\c1ccc(N(C)C)cc1	.	.	.	+	-	.
Cc1ccc(NC(=O)OC(C)N2CCCCC2)cc1NC(=O)OC(C)N1CCCCC1 (configuration not stated)	-	-	11	-	-	-
C[C@H](CO)N1C[C@H](C)[C@@H](CN(C)C(=O)Nc2ccc3c(c2)OCO3)Oc2ccc(NS(C)(=O)=O)cc2CC1=O	.	.	-	.	.	.
CCn1c(SCC(=O)NN=C/C(C)=C\c2ccco2)nnc1-c1ccccc1	-	-	.	.	.	-
Cc1ccc(CN2C(=O)CN=C(c3ccccc3)c3ccccc32)cc1	-	-	12	-	-	-
CC(C)CC#Cc1ccc2c(c1)O[C@@H](CN(C)C(=O)NC1CCCC1)[C@H](C)CN([C@H](C)CO)S2(=O)=O	.	.	-	.	.	.
CCCCCCC(=O)Nc1cc2c(C)cc(=O)oc2cc1C	-	.	.	-	-	-
COc1ccc(C=NNC(=O)c2cccnc2)cc1CSc1ccccn1	-	-	.	.	.	-
N#Cc1ccc(C23CC4(C2)C(CN(CC2CCCCC2)C4c2ccccc2)C3c2ccc(Cl)nc2)cc1 (configuration not stated)	-	-	.	.	.	-
CC(C)c1ccc(N2C(=O)NC(=O)C(=CC=Cc3ccco3)C2=O)cc1	-	-	.	.	.	-
COc1cc(NN=C(C)c2ccc(O)c(C)c2)nc(-c2ccccc2)n1	-	-	.	.	.	-
O=C(C[C@@H]1C=C[C@@H](NC(=O)c2ccc3c(c2)OCO3)[C@H](CO)O1)NCc1ccc(F)cc1	.	.	-	.	.	.
COc1ccc(C(=O)N2C(=S)NC(=O)/C2=C\c2ccc(C)cc2)cc1	100	-	-	-	-	-
Cc1noc(C)c1NC(=O)N(C)C[C@@H]1Oc2ccc(NC(=O)C3CC3)cc2C(=O)N([C@@H](C)CO)C[C@@H]1C	.	.	-	.	.	.
O=C(Cc1ccccc1)N1C[C@@H]2[C@H](c3ccccc31)[C@H](CO)N2C(=O)Cc1ccccc1	.	.	-	.	.	.
CCN(CC)c1ccc(C(=S)NC2CCCCC2)cc1	+	-	-	-	-	-
CN1C(=O)NC(c2ccc(O)cc2)C2=C1CN(c1ccccc1)C2=O (configuration not stated)	-	-	-	-	-	-
C[C@@H]1CCCCO[C@H](CN(C)C(=O)CCCN(C)C)[C@@H](C)CN([C@@H](C)CO)C(=O)c2cc(N(C)C)ccc2O1	.	.	-	.	.	.
Cc1cc(-n2ccnc2)n2c(nc3ccccc32)c1C#N	-	-	-	-	37.6	-
O=C1C=C(NCc2ccccc2)c2ccccc2C1=O	92	-	-	-	-	92
CN(C)c1ccc(N=Cc2nc(-c3ccccc3)oc2O)cc1	-	.	.	246	-	-
O=C(NC1CC2CCCC(C1)N2C(=O)Nc1ccc(Cl)c(C(F)(F)F)c1)C1CC1 (configuration not stated)	-	-	.	-	-	-
CCCCNC(=O)c1sc(=S)n2c1[nH]c(=O)c1ccccc12	82	-	.	-	-	-
O=C(C[C@H]1CC[C@@H]2[C@H](COC[C@@H](O)CN2CCC(F)(F)F)O1)NCc1ccc2c(c1)OCO2	.	.	-	.	.	.
O=C(Nc1ccn(CCCNCc2ccc3c(c2)OCO3)c(=O)n1)OCc1ccccc1	.	.	-	-	-	.
CCCOc1ccc(S(=O)(=O)n2cc(F)c(=O)[nH]c2=O)cc1	-	-	-	-	162	-
CNC1=C(N(C(C)=O)c2ccc(Br)cc2)C(=O)c2ccccc2C1=O	-	.	.	-	76.8	-
O=C1C=C(c2ccc(-c3ccccc3)cc2)CC(c2ccc3c(c2)OCO3)C1 (configuration not stated)	-	-	.	.	.	-
